# In PubChem BioAssay:
# Active and inactive are the calls of the source. Unless noted, how the calls were made is not given here.
# Assays:
# [1] = A549 cell viability effects, profiling panel, calcein-AM fluorescence, 48 h, basal (AID 1162); details: higher = more signal; further: test concentration not given here
# [2] = adipocyte viability effects, profiling panel, cell-based, 3T3-L1 adipocytes, calcein-AM fluorescence, 48 h, basal (AID 1163); details: 3T3-L1 adipocytes viability, higher = more signal; further: test concentration not given here
# [3] = HepG2 cell viability effects, profiling panel, calcein-AM fluorescence, 48 h, basal (AID 1164); details: higher = more signal; further: test concentration not given here
# [4] = MM1S cell viability effects, profiling panel, calcein-AM fluorescence, 48 h, basal (AID 1165); details: higher = more signal;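 further: viability of MM1S multiple myeloma cells under basal unstimulated conditions; test concentration not given here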
# [5] = basal RPMI8226 viability, no added stimulus, profiling panel, cell-based, calcein-AM fluorescence, 48 h, PK04 Diversity Set (AID 1166); details: RPMI8226 myeloma viability, higher = more signal;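 further: cells grown under basal conditions without added stimulus; test concentration not given here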
# [6] = basal HepG2 mitochondrial membrane potential changes, profiling panel, cell-based, JC-1 fluorescence, 24 h, 100 nL compound (AID 1167); details: higher = more signal; further: test concentration not given here
# [7] = basal 3T3-L1 adipocyte mitochondrial potential changes, profiling panel, cell-based, JC-1 fluorescence, 3T3-L1 adipocytes, 24 h, 100 nL compound (AID 1168); details: JC-1 mitochondrial fluorescence, higher = more signal, called active from +8 up or from −8 down; further: test concentration not given here
# [8] = basal RPMI8226 mitochondrial membrane potential changes, profiling panel, cell-based, JC-1 fluorescence, 24 h, 100 nL compound (AID 1169); details: RPMI8226 myeloma, JC-1 mitochondrial potential fluorescence, higher = more signal; further: test concentration not given here
# [9] = basal MM1S mitochondrial membrane potential changes, profiling panel, cell-based, JC-1 fluorescence, 24 h, 100 nL compound (AID 1170); details: higher = more signal; further: test concentration not given here
# [10] = A549 lung cancer cell viability effects, profiling panel, resazurin fluorescence, 24 h, PK04 Diversity Set (AID 1171); details: higher = more signal, called active from +8 up or from −8 down; further: test concentration not given here
# [11] = HepG2 liver cancer cell viability effects, profiling panel, resazurin fluorescence, 24 h, PK04 Diversity Set (AID 1172); details: higher = more signal; further: test concentration not given here
# [12] = basal S. cerevisiae growth modulation, no modifier, primary screen, OD600, strain BY4716, 24 h, basal condition (AID 1173); details: OD600, 24 h, higher = more signal, called active from +8 up or from −8 down
# [13] = MM1S myeloma cell viability, profiling panel, resazurin fluorescence, basal, 24 h, PK04 Diversity Set (AID 1174); details: higher = more signal, called active from +8 up or from −8 down;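 further: MM1S multiple myeloma cell line; test concentration not given here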
# [14] = target: Dihydroorotate dehydrogenase (quinone), mitochondrial (Plasmodium falciparum (isolate 3D7)) (UniProt Q08210); experiment: PfDHODH enzyme inhibitors, primary screen, biochemical, C-terminal His tag, absorbance 600 nm (AID 1175); details: DCIP absorbance 600 nm, higher = more signal, called active from +8 up or from −8 down;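 further: recombinant parasite enzyme with a five histidine tag at its C terminus; test concentration not given here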
# Dihydroorotate dehydrogenase (quinone), mitochondrial (Plasmodium falciparum (isolate 3D7)), sequence (Q08210 whole entry, looked up): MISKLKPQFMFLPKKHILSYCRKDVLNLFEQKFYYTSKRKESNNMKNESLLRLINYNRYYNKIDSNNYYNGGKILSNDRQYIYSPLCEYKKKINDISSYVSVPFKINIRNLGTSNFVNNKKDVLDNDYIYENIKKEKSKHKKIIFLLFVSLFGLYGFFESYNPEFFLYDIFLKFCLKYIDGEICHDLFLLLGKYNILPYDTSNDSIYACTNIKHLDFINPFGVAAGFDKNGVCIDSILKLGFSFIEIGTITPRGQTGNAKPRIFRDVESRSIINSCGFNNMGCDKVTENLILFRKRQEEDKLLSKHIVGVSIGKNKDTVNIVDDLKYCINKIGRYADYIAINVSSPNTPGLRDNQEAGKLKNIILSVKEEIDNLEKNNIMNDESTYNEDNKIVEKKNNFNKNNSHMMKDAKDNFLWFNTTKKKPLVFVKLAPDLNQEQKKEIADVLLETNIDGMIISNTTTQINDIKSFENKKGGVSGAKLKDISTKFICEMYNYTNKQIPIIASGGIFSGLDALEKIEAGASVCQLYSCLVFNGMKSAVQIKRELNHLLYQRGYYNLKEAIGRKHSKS
# [15] = P. aeruginosa biofilm formation inhibitors, primary screen, strain PAO1, LB-PBS medium, absorbance 600 nm (AID 1176); further: test concentration not given here; details: P. aeruginosa PAO1 growth/biofilm, A600, 12 h; higher = more signal
# [16] = S. cerevisiae RM11-1a growth modifiers, primary screen, strain RM11-1a, OD600, basal, 24 h (AID 1177); details: OD600, 24 h, higher = more signal, called active from +8 up or from −8 down;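 further: cultures grown under basal conditions with no added stressor; test concentration not given here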
# [17] = E. coli acrAB mutant growth effects, primary screen, E. coli filamentation inducers, strain DRC39, OD650, 24 h (AID 1178); details: higher = more signal, called active from +8 up or from −8 down;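 further: growth measured as culture turbidity by optical density at 650 nm; test concentration not given here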
# [18] = E. coli acrAB mutant growth effects, primary screen, E. coli filamentation inducers, strain DRC39, OD650, 48 h (AID 1179);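 further: screen aims at cell division blockers that make cells filament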; details: E. coli DRC39 delta-acrAB growth, higher = more signal, called active from +8 up or from −8 down
# [19] = RPMI8226 myeloma cell viability, profiling panel, resazurin fluorescence, basal, 24 h, PK04 Diversity Set (AID 1180); details: higher = more signal;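 further: RPMI8826 multiple myeloma cell line at 5000 cells per well; test concentration not given here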
# [20] = target: E3 ubiquitin-protein ligase XIAP (Homo sapiens) (UniProt P98170); experiment: XIAP binders, primary screen, biophysical, small-molecule microarray, fluorescence 635 nm (AID 1181); details: small-molecule microarray binding, higher = more signal;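 further: score merges 667 nm emission and signal to noise over triplicate slides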
# E3 ubiquitin-protein ligase XIAP (Homo sapiens), sequence (P98170 whole entry, looked up): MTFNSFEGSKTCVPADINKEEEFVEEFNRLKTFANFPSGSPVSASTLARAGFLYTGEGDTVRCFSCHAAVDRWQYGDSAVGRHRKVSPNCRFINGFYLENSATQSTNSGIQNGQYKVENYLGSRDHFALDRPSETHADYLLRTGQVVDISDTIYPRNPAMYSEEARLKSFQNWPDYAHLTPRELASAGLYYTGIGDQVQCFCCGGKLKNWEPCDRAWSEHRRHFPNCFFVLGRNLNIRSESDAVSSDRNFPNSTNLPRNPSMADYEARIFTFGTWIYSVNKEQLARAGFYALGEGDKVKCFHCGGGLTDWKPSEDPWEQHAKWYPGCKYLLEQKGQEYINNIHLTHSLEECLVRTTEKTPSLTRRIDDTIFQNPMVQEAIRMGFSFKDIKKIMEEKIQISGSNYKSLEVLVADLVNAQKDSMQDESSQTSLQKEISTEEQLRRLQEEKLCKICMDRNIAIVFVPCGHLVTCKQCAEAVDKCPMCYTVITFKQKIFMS
SMILES,z-score [1],z-score [2],z-score [3],z-score [4],z-score [5],z-score [6],z-score [7],z-score [8],z-score [9],z-score [10],z-score [11],z-score [12],z-score [13],composite z-score [14],z-score [15],z-score [16],z-score [17],z-score [18],z-score [19],composite z-score [20]
O=C1OCC=C[C@H]2OC34C=CCN(c5ccc(Cl)cc5)C(=O)[C@H]3N(CCCCCO)C(=O)[C@@H]4[C@@H]12 (stereo not given in full),-0.746,0.699,-0.231,0.733,0.707,-0.26,0.37 (inactive),0.536,1.35,-0.283 (inactive),-0.46,-1.1 (inactive),-0.338 (inactive),0.193 (inactive),-0.0963 (inactive),0.119 (inactive),0.602 (inactive),0.182 (inactive),0.0508,0.287
CCOC(=O)C1=CC[C@@H](c2cc(Cl)ccc2Cl)N(S(=O)(=O)c2ccc(C)cc2)[C@H]1c1ccc(OC)cc1,-0.41,-0.603,0.118,-0.852,0.199,1.17,-1 (inactive),0.642,-2.07,-0.629 (inactive),0.292,2.05 (inactive),-1.34 (inactive),0.658 (inactive),0.0767 (inactive),2.28 (inactive),-0.61 (inactive),-1.03 (inactive),-1.97,0.179
C=C[C@H](COC(C)=O)NS(=O)(=O)c1ccc(Br)cc1,0.0955,-0.569,1.05,0.661,0.402,0.549,0.0685 (inactive),-0.616,0.651,-0.201 (inactive),0.266,-1.05 (inactive),-0.05 (inactive),-1.08 (inactive),-0.18 (inactive),0.579 (inactive),0.165 (inactive),-0.0304 (inactive),-0.675,-0.0627
O=C(O)[C@H]1C[C@H]2C(=O)N3CCC[C@H]3C(=O)N2[C@H]1c1cccc(OCCO)c1,1.67,-0.156,0.601,0.792,-0.8,1.96,-0.652 (inactive),-0.77,-0.568,1.04 (inactive),1.32,-0.361 (inactive),0.209 (inactive),-0.117 (inactive),-0.695 (inactive),0.43 (inactive),0.481 (inactive),0.896 (inactive),0.268,-0.0901
CC=CC(O)C1C=CC2C(=O)N(c3ccccc3)C(=O)C2N1Nc1ccccc1 (stereo not given),1.04,-0.511,1.05,0.214,-0.279,-0.222,0.243 (inactive),-0.866,-0.749,0.0599 (inactive),0.965,-1.01 (inactive),0.171 (inactive),-0.174 (inactive),1.89 (inactive),-0.564 (inactive),0.176 (inactive),0.412 (inactive),0.394,0.649
COCC(=C=CC[C@H](O)c1ccc(OCCO)cc1)C[C@H](O)COCc1ccccc1,0.542,1.24,0.115,-0.26,0.249,1.07,-0.801 (inactive),-0.245,-0.748,0.925 (inactive),0.993,-1.49 (inactive),1.18 (inactive),-0.95 (inactive),0.33 (inactive),-1.3 (inactive),0.979 (inactive),0.921 (inactive),1.51,-0.0238
CCOC(=O)C1=CC[C@@H](c2ccc([N+](=O)[O-])cc2)N(S(=O)(=O)c2ccc(C)cc2)[C@H]1c1ccccc1,-0.143,-0.786,0.239,-0.767,-0.281,2.35,-0.233 (inactive),1.21,-1.25,0.807 (inactive),0.468,2.52 (inactive),0.541 (inactive),0.914 (inactive),0.229 (inactive),0.901 (inactive),-0.72 (inactive),-0.445 (inactive),0.546,-0.124
C=CCC(OC(C)=O)[C@@H]1[C@@H](N(Cc2cc3ccccc3o2)C(=O)Cc2ccc(F)cc2)c2cc(OCCCO)ccc2N1C(=O)c1ccc2ccccc2n1 (stereo not given in full),-0.153,1.2,1.09,0.466,-0.553,1.72,-0.528 (inactive),-0.131,0.288,0.642 (inactive),0.182,-0.44 (inactive),0.74 (inactive),-0.235 (inactive),0.243 (inactive),-0.176 (inactive),0.106 (inactive),0.155 (inactive),0.708,-0.217
C=CCOC(=O)[C@@H]1[C@H]2C(=O)O[C@H](c3ccccc3)[C@H](c3ccccc3)N2[C@H](c2ccc(OCCOC(=O)[C@H]3C[C@H]4C(=O)N[C@@H](CCCCNC(C)=O)C(=O)N4[C@H]3c3cccc(OCCO)c3)cc2)[C@@]12C(=O)Nc1ccc(I)cc12,-0.596,0.159,0.821,-0.387,-0.0069,-0.742,0.605 (inactive),-0.517,-0.864,0.304 (inactive),-0.299,1.39 (inactive),-0.565 (inactive),-0.406 (inactive),4.17 (inactive),2 (inactive),-0.115 (inactive),0.228 (inactive),-0.354,0.0073
